Results reported in PubChem BioAssay.
Values joined by “and” are separate entries in the source; they are usually repeats but may differ in a detail not shown here. Equal values may be shown once. Active and inactive are the calls of the source.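 Rule for the calls, unless noted: active = compounds whose cell count with miR-34 switched on is under 0.7 times the count with it off; inactive = the rest.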

How the values were obtained:
[1] = P. berghei load reduction in hepatocytes – cell-based, HepG2, luciferase luminescence, HepG2 viability, primary screen (AID 624349; in the data active = parasite load remaining mostly below about 12%, no sharp cut-off; inactive = mostly above about 10%;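 note: 100% = mean of DMSO negative control wells on the same plate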); conditions: P. berghei liver stage in HepG2, luciferase luminescence, concentration not given here; parasite load remaining: stronger effect = lower value; viability: measured here: HepG2 viability without parasites
[2] = viability loss with induced miR-34 in A549 – imaging, A549 dox-inducible miR-34, nuclei and caspase counts, primary screen (AID 1347080); conditions: A549 miR-34 inducible, Hoechst nuclei count, 48 h
[3] = compounds altering viability of human ES cells (AID 493140; call rule not given here;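 note: cells exposed to compounds for four days before counting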); conditions: human embryonic stem cell survival screen; stronger effect = higher value
[4] = stronger effect = lower value, cell number ratio, induced over uninduced
[5] = measured here: relative caspase fold change +Dox/-Dox
[6] = measured here: total cells with miR-34 induction, stronger effect = lower value
[7] = measured here: total cells without miR-34 induction

CC[C@H]1OC(=O)[C@H](C)[C@@H](OC2C[C@@](C)(OC)[C@@H](O)[C@H](C)O2)[C@H](C)[C@@H](O[C@@H]2O[C@H](C)C[C@H](N(C)C)[C@H]2O)[C@](C)(O)C[C@@H](C)/C(=N\OCOCCOC)[C@H](C)[C@@H](O)[C@]1(C)O (stereo partly drawn)
parasite load remaining [1]: 75.3% (inactive)
viability [1]: 93.9%
fold change [2, 4]: 0.893 (inactive)
fold change [2, 5]: 1
cell count [2, 6]: 9320
cell count [2, 7]: 10400

CCOC(=O)[C@H](CCc1ccccc1)N[C@@H](C)C(=O)N1C(C(=O)O)C[C@@H]2CCC[C@@H]21 (stereo partly drawn)
survival [3]: 13.5 (inactive)
parasite load remaining [1]: 66.3% (inactive)
viability [1]: 72.7%
fold change [2, 4]: 0.971 (inactive)
fold change [2, 5]: 0.659
cell count [2, 6]: 9850
cell count [2, 7]: 10100

C[N+]1(C)CCC[C@H]1C(=O)[O-]
survival [3]: 11.7 (inactive)
parasite load remaining [1]: 174% (inactive) and 67% (inactive)
viability [1]: 106% and 78.6%
fold change [2, 4]: 0.876 (inactive)
fold change [2, 5]: 1.44
cell count [2, 6]: 8860
cell count [2, 7]: 10100

O=c1cc(-c2ccc(O)cc2)oc2c(C3O[C@H](CO)[C@@H](O)[C@H](O)[C@H]3O)c(O)cc(O)c12 (stereo partly drawn)
survival [3]: 3.5 (inactive)
parasite load remaining [1]: 96.7% (inactive)
viability [1]: 101%
fold change [2, 4]: 0.841 (inactive)
fold change [2, 5]: 1.12
cell count [2, 6]: 8230
cell count [2, 7]: 9780

COc1ccc2c3c([nH]c2c1)[C@H]1C[C@H]2[C@H](C[C@@H](O)[C@H](OC)[C@H]2C(=O)O)CN1CC3
survival [3]: 7.42 (inactive)
parasite load remaining [1]: 113% (inactive)
viability [1]: 75.4%
fold change [2, 4]: 0.96 (inactive)
fold change [2, 5]: 0.581
cell count [2, 6]: 9000
cell count [2, 7]: 9370

C=Cc1c(C)c2cc3nc(cc4[nH]c(cc5nc(cc1[nH]2)C(C)=C5CCC(=O)O)c(CCC(=O)O)c4C)[C@@]1(C)C3=CC=C(C(=O)OC)C1C(=O)OC (stereo partly drawn)
parasite load remaining [1]: 82.4% (inactive)
viability [1]: 67.8%
fold change [2, 4]: 0.97 (inactive)
fold change [2, 5]: 1.04
cell count [2, 6]: 9050
cell count [2, 7]: 9330

Oc1cc(O)c2c(c1)OC(c1ccc(O)c(O)c1)C(O)C2 (stereo not drawn)
parasite load remaining [1]: 64.2% (inactive)
viability [1]: 97%
fold change [2, 4]: 0.908 (inactive)
fold change [2, 5]: 1.18
cell count [2, 6]: 9500
cell count [2, 7]: 10500

CCC(C)[C@H]1O[C@]2(CC[C@@H]1C)C[C@@H]1C[C@@H](C/C=C(\C)[C@@H](OC3C[C@H](OC)C(O[C@H]4C[C@H](OC)[C@@H](O)[C@H](C)O4)[C@H](C)O3)[C@@H](C)/C=C/C=C3\CO[C@@H]4[C@H](O)C(C)=C[C@@H](C(=O)O1)[C@]34O)O2 (stereo partly drawn)
parasite load remaining [1]: 54.4% (inactive)
viability [1]: 90.4%
fold change [2, 4]: 1.04 (inactive)
fold change [2, 5]: 1.61
cell count [2, 6]: 4770
cell count [2, 7]: 4580

CCCCCCCCCCCCCCC[C@@H](O)[C@H](CO)NC(=O)CCCCCCC
survival [3]: 84.9 (inactive)
fold change [2, 4]: 0.925 (inactive)
fold change [2, 5]: 1.41
cell count [2, 6]: 5910
cell count [2, 7]: 6390

COc1c2ccoc2nc2c(OC)c(OC[C@@H](O)C(C)(C)O)ccc12
parasite load remaining [1]: 153% (inactive)
viability [1]: 90.5%
fold change [2, 4]: 0.816 (inactive)
fold change [2, 5]: 1.39
cell count [2, 6]: 8040
cell count [2, 7]: 9850

CCCCCCCCCCCCCCCC(=O)OCC(COP(=O)(O)O)OC(=O)CCCCCCCCCCCCCCC (stereo not drawn)
survival [3]: 95.5 (inactive)
fold change [2, 4]: 0.922 (inactive)
fold change [2, 5]: 1.21
cell count [2, 6]: 5850
cell count [2, 7]: 6340
